APP 5UTR inh = inhibitors of APP translation via 5'UTR reporter, primary screen, APP 5'UTR luciferase, SH-SY5Y cells. SH-SY5Y APP 5'UTR-luciferase reporter, luminescence. inhibition, % at 2 µM. 0.82% of 190,000 active;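 active means inhibition above a set limit, derived from the sample mean plus 3 SD, cut at about 45% in these data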
Ba/F3 V617F tox = reduced viability of JAK2V617F-dependent Ba/F3 cells, primary screen, JAK2V617F inhibitor project, cell-based, Ba/F3 EpoR-JAK2V617F, luminescence | ATP luminescence | inhibition, % at 5.6 µM | 1.1% of 220,000 active | AID 1446, 2008;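 active means inhibition above the campaign mean plus 3 SD over all tested compounds, cut at about 24% in these data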;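 further: cytokine-independent growth of Ba/F3 cells driven by EpoR plus mutant JAK2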
KLF5 inh = KLF5 expression inhibitors, primary screen, DLD-1 cells, luminescence; DLD-1 KLF5 promoter-luciferase reporter; inhibition, % at 5 µM; 0.23% of 290,000 active; AID 1700, 2009;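 active means inhibition above a per-plate limit of that plate's mean compound inhibition plus 3 SD, cut at about 60% in these data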;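 further: higher means less KLF5 promoter-driven luciferase light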
BaF3 parental = parental Ba/F3 cell viability inhibition, counter-screen for JAK2V617F inhibitor project, murine pro-B, CellTiter-Glo luminescence; AID 1486, 2009; inhibition, % at 5.6 µM; 1.1% of 220,000 active; CellTiter-Glo ATP luminescence;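 active means inhibition above a per-campaign cutoff, the mean inhibition of all tested compounds plus 3 SD, cut at about 27% in these data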
IEC-6 tox = cytotoxicity in IEC-6 intestinal epithelial cells, primary screen, cytotoxicity control for KLF5 inhibitor project, cell-based, luminescence. IEC-6 cytotoxicity, luminescence viability. inhibition, % at 5 µM. 0.78% of 290,000 active; in the data active means inhibition above about 22%
BaF3 parental 2 = parental Ba/F3 cell viability inhibition, counter-screen for JAK2V617F inhibitor project, murine pro-B, CellTiter-Glo luminescence | shares compounds with Ba/F3 V617F tox | cells kept alive by added IL-3 | inhibition, % at 5.6 µM | 31% of 580 active | AID 1520, 2009;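 active means cell growth inhibition above the hit limit set in the earlier mutant JAK2 cell screen, cut at about 27% in these data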
JAK2V617F confrm = viability loss in Ba/F3 EpoR-JAK2V617F cells, confirmation, JAK2V617F inhibitor project, cell-based, luminescence, triplicate; shares compounds with Ba/F3 V617F tox; CellTiter-Glo luminescence; inhibition, % at 5.6 µM; 66% of 580 active;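 active means mean inhibition above the hit cutoff derived in the earlier primary screen, cut at about 25% in these data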;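 further: higher means lower luminescence from reduced cell ATP and viability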
A number is an active result. An excerpt weighted towards active compounds, which were near 1.9% of everything screened.

For CCCn1c(CN(C)Cc2ccccc2)nc2c1c(=O)n(C)c(=O)n2C the results were APP 5UTR inh inactive, Ba/F3 V617F tox 35.4, KLF5 inh inactive, BaF3 parental inactive, IEC-6 tox inactive, BaF3 parental 2 inactive and JAK2V617F confrm 58.0.
Nc1cc(Cl)ccc1N1CCCCC1 was read as APP 5UTR inh inactive, Ba/F3 V617F tox inactive, KLF5 inh inactive, BaF3 parental inactive and IEC-6 tox inactive.
CC(C)(C)c1ccc(OCc2ccc(C(=O)N/N=C/c3ccc(O)c(O)c3)cc2)cc1 was read as APP 5UTR inh inactive, Ba/F3 V617F tox 100.8, KLF5 inh inactive, BaF3 parental inactive, IEC-6 tox inactive, BaF3 parental 2 81.0 and JAK2V617F confrm 99.3.
Screening O=C(COc1ccc2c3c(c(=O)oc2c1)CCCC3)NCCCn1ccnc1 returned KLF5 inh inactive and IEC-6 tox inactive.
For COc1ccccc1CN1CC(C(=O)N(Cc2cnn(C)c2)C(C)C)CCC1=O (stereo not given) the results were KLF5 inh inactive and IEC-6 tox inactive.
For CN(Cc1ccccc1)C(=O)COC(=O)c1ccc(Cl)c(N)c1 the results were APP 5UTR inh inactive, Ba/F3 V617F tox 94.0, KLF5 inh inactive, BaF3 parental inactive, IEC-6 tox inactive, BaF3 parental 2 inactive and JAK2V617F confrm inactive.
COc1ccc2nc(C)cc(Sc3nc4ccccc4s3)c2c1 was read as Ba/F3 V617F tox 31.9, KLF5 inh inactive, BaF3 parental inactive, IEC-6 tox inactive, BaF3 parental 2 inactive and JAK2V617F confrm 55.1.
Cc1cccc(C2c3[nH]c4ccccc4c3CCN2Cc2ccc(C)s2)n1 (stereo not given) was read as APP 5UTR inh inactive, Ba/F3 V617F tox 26.7, KLF5 inh inactive, BaF3 parental inactive, IEC-6 tox inactive, BaF3 parental 2 inactive and JAK2V617F confrm inactive.
Screening CC(C(Sc1ccccc1N)c1ccccc1)[N+](=O)[O-] (stereo not given) returned Ba/F3 V617F tox inactive, KLF5 inh inactive, BaF3 parental inactive and IEC-6 tox inactive.
COc1ccc(CNC(=S)Nc2ccccc2)cc1 was read as KLF5 inh inactive and IEC-6 tox inactive.
For CCNc1nc(NC(C)C)nc(NS(=O)(=O)c2ccc(C)cc2)n1 the results were KLF5 inh inactive and IEC-6 tox inactive.
Screening CNC(=O)CN(c1cccc(Br)c1)S(C)(=O)=O returned APP 5UTR inh inactive, Ba/F3 V617F tox inactive, KLF5 inh inactive, BaF3 parental inactive and IEC-6 tox inactive.
Nc1nc(N)c2nc(-c3ccccc3)c(N)nc2n1 was read as APP 5UTR inh inactive, Ba/F3 V617F tox 30.2, KLF5 inh inactive, BaF3 parental inactive, IEC-6 tox inactive, BaF3 parental 2 inactive and JAK2V617F confrm 73.0.
Cc1ccc(OCCn2cnc3c(N)ncnc32)cc1 was read as APP 5UTR inh inactive, Ba/F3 V617F tox 92.6, KLF5 inh inactive, BaF3 parental inactive, IEC-6 tox inactive, BaF3 parental 2 81.9 and JAK2V617F confrm 27.8.
`Cc1cc(-n2c(C)cc(C(=O)CSc3nnc4sc5ccccc5n34)c2C)no1` gave APP 5UTR inh inactive, Ba/F3 V617F tox inactive, KLF5 inh inactive, BaF3 parental inactive and IEC-6 tox inactive.
COc1ccccc1S(=O)(=O)n1cc(Cc2ccccc2)c(N)n1 was read as APP 5UTR inh inactive, Ba/F3 V617F tox 99.7, KLF5 inh inactive, BaF3 parental inactive, IEC-6 tox inactive, BaF3 parental 2 inactive and JAK2V617F confrm inactive.
Screening O=C1CCC(C(=O)N2CCCO2)CN1Cc1cccc(C(F)(F)F)c1 (stereo not given) returned KLF5 inh inactive and IEC-6 tox inactive.
O=C1CC(=O)NC(SCC(=O)Nc2ccccc2[N+](=O)[O-])=N1 was read as KLF5 inh inactive and IEC-6 tox inactive.

Compound activity: PubChem BioAssay, several laboratories
